Data taken from PubChem BioAssay.

The molecules below were run against Follistatin-related protein 3 (Homo sapiens) (UniProt O95633) (assay: FSTL3 binders on small-molecule microarrays, primary screen, biochemical, small-molecule microarray, 635 nm fluorescence (AID 1105;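 also: score merges emission near 667 nm and signal to noise per printed spot across three slides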)). Conditions: FSTL3 binding, higher = more signal.
Follistatin-related protein 3 (Homo sapiens), sequence (O95633 whole entry, looked up): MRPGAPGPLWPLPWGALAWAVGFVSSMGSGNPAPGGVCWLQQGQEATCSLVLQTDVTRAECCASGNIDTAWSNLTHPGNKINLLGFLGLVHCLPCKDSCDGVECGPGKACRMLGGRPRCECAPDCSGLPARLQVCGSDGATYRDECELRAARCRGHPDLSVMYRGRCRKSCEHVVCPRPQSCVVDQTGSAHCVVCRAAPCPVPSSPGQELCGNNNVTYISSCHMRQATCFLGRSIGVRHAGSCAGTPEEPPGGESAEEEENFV
In the case of `CC(C)[Si]1(C(C)C)OCc2cc(-c3ccc(-c4ccc(Cl)c(Cl)c4)o3)nc(CCc3ccccc3)c21`, the composite z-score is reported as 0.169.
Molecule `[N-]=[N+]=Nc1ccccc1[C@@H]1OC(c2ccc(OCCCO)cc2)=N[C@]1(Cc1ccccc1)C(=O)NCc1ccccc1` has a composite z-score of 0.395.
`C=C(C)[C@@H]1CC=C(C(O)C2C=CC3C(=O)N(c4ccccc4)C(=O)C3N2Nc2ccc(C#N)cc2)CC1` (stereo partly specified) was tested, and the composite z-score was 1.34.
In the case of `CCOC(=O)C1=C[C@@H](C(C)(C)C)N(S(=O)(=O)c2ccc(C)cc2)[C@H]1c1ccc(C)cc1`, the composite z-score is reported as 1.26.
With `CCOC(=O)C[C@H]1[C@H](OC(=O)c2ccccc2-c2ccccc2)[C@@H](NC(=O)c2ccccc2)c2cc(OCCCO)ccc2N1C(=O)c1ccccc1` the composite z-score was 0.284.
For `O=C1C2C=CC(C(O)C=Cc3ccc([N+](=O)[O-])cc3)N(Nc3ccccc3)C2C(=O)N1c1ccccc1` (stereo unspecified), the composite z-score was 1.31.
